Results on 30 compounds are retold here after PubChem BioAssay (EPA / NIEHS).

Where a structure was tested more than once in an assay, its records may differ in their call. Active and inactive are the calls of the source. The calls were made as follows: active = hit-call score of the fitted dose curve at least 0.9, where 1 is the maximum; inactive = score below 0.9.

Read-out in the assay: Decorin, DCN (gene 1634)
Nature of the assay: BSK_MyoF_Decorin: BioMAP Diversity Plus: MyoF Assay for Decorin Biomarker Activity (AID 2284265). The conditions noted are these: primary human lung fibroblasts. The protocol: BSK_MyoF is a cell-based, multiplexed-readout assay that uses lung fibroblasts, […], with measurements taken at 24 hours after chemical dosing in a microplate: 96-well plate.BSK_MyoF_Decorin is an assay component measured in the BSK_MyoF assay. It measures Decorin antibody related to regulation of gene expression using ELISA technology.Data from the assay component BSK_MyoF_Decorin was analyzed at the endpoint, BSK_MyoF_Decorin, in the positive analysis fitting direction relative to DMSO as the negative control and baseline of activity. Using a type of binding reporter, gain or loss-of-signal activity can be used to understand protein changes. To generalize the intended target to other relatable targets, this assay endpoint is annotated to the 'cell adhesion molecules' intended target family, where the subfamily is 'decorin'.
The levels of cell surface (or secreted, indicated by the prefix "s") biomarker endpoints were measured by ELISA. Overt cytotoxicity to cells in confluent adherent cultures (all systems other than the BT system) was assessed by measuring total protein levels using sulforhodamine B (SRB) staining in parallel cultures at the time of biomarker measurements, indicated as SRB endpoints. For proliferation assays for adherent cell types, individual cell types are cultured at sub-confluence and relative cell numbers quantified by SRB staining at time points optimized for each system (48 h: 3C and CASM3C systems; 72 h: BT and HDF3CGF systems; 96 h: SAg system). SRB was performed by staining cells with 0.1% SRB after fixation with 10% TCA and reading wells at 560 nm.Viability and proliferation of PBMC (T cells) was quantified by Alamar Blue reduction for the SAg and BT systems. For PBMC viability (referred to as PBMC Cytotoxicity within the assay endpoint names), cells were plated (75,000/well in a 96-well plate) and then chemical samples added for 1 h before addition of activators, SEB and TSST-1 (20 ng/mL final concentration each). Cells were incubated for 90 h. Then, Alamar Blue (20 uL/well) (Invitrogen, Cat DAL1100) was added for 6 h, and the plates were read with a fluorescence microplate reader at 546/580 nm (excitation/emission). For PBMC proliferation, cells were plated and activated as above but incubated for only 16 h prior to addition of Alamar Blue. Plates were read after 6 h.
As to `C=CC(=O)OCC(CO)(COC(=O)C=C)COC(=O)C=C`, the AC50 is 3.97 µM (active).

As for `CCCCCCCC1CCCC1=O` (stereo unspecified), the result was inactive.

For the compound `O=C1OC2(c3ccc(O)cc3Oc3cc(O)ccc32)c2ccccc21`, the outcome was inactive.

For `C=C(C)C(=O)OCCC(F)(F)C(F)(F)C(F)(F)C(F)(F)C(F)(F)C(F)(F)C(F)(F)C(F)(F)F`, the result was inactive.

On to `CC=CC(=O)C1=C(C)C=CCC1(C)C`, for which the result was inactive.

For the compound `Nc1ccc(N)c([N+](=O)[O-])c1`, the outcome was inactive.

With `NC(=O)c1c(Cl)cccc1Cl`, the result was inactive.

With `c1ccc(Sc2ccccc2)cc1`, the AC50 is 36.5 µM (active).

Take `CC1(C)[C@H](C=C(Cl)Cl)[C@H]1C(=O)OCc1cccc(Oc2ccccc2)c1`: the result was inactive.

For `COc1ccccc1NC(=O)CC(C)=O`, the outcome was inactive.

With `CCOC(=O)C=Cc1ccccc1`, the result was inactive.

For the compound `C=C(F)C(=O)OC(C(F)(F)F)C(F)(F)F`, the outcome was inactive.

For `CC(C)Cc1ccc(C(C)C(=O)O)cc1` (stereo unspecified), the outcome was inactive.

As to `O=S1(=O)CC(Cl)(Cl)C(Cl)(Cl)C1`, the result was inactive.

As to `c1ccc2c(c1)-c1ccc3ccc4cccc5cc-2c1c3c45`, the outcome was inactive.

Regarding `CCCCCCCCCC(=O)OCC`, the result was inactive.

`O=C(O)C(F)(F)C(F)(F)C(F)(F)C(F)(F)C(F)(F)C(F)(F)C(F)(F)C(F)F`: the result was inactive and the AC50 is 22.5 µM (active).

On to `CCC(=O)OCC=Cc1ccccc1`, for which the outcome was inactive.

For `CC(C)(C)c1cccc(O)c1`, the outcome was inactive.

In the case of `CC1=CC(C)C(C=O)C(C)C1` (stereo unspecified) (tested in a mixture with another compound), the result was inactive.

With `O=C(O)C(F)(F)OC(F)(F)C(F)(F)OC(F)(F)C(F)(F)C(F)(F)C(F)(F)F`, the result was inactive.

Regarding `C=C1CC/C=C(\C)CC[C@@H]2[C@@H]1CC2(C)C`, the AC50 was 31 µM (active).

Consider `CCOC(=O)CCCCCCCCC(=O)OCC`, for which the outcome was inactive.

Regarding `CCCCCCCCCCCCS`, the AC50 was 3.97 µM (active).

Consider `OCCN1CCOCC1`, for which the outcome was inactive.

For `CC(=O)OCC=C(C)CCC=C(C)CCC=C(C)C`, the outcome was inactive.

`OCC(F)(OC(F)(F)C(F)(OC(F)(F)C(F)(F)C(F)(F)F)C(F)(F)F)C(F)(F)F` (stereo unspecified): the result was inactive.

As to `O=S(=O)(O)C(F)(F)C(F)(F)OC(F)(F)C(F)(F)F`, the outcome was inactive.

As to `CC(=O)CCC=C(C)CCC=C(C)C`, the outcome was inactive.

For `CC(=O)OC(C)(C)C1CC=C(C)CC1` (stereo unspecified), the result was inactive.

Usually AC50 stands for the concentration giving half of the maximal activity seen.
